Results: publication PMC7862700, “An all-to-all approach to the identification of sequence-specific readers for epigenetic DNA modifications on cytosine”

Experiments:
Assay in all cases: DAPPL (digital affinity profiling via proximity ligation, sequencing); 10 mM Tris-HCl pH 7.5, 50 mM NaCl, 1 mM DTT, 4% glycerol, room temperature, 30 min; GST-TFs on glutathione beads, 16-mer random dsDNA library, 0.1% formaldehyde crosslink after washing; high values mean tight binding
[1] = target: T1, FLI1 (Homo sapiens, UniProt Q01543 1-452); conditions: protein: recombinant; tags: N-terminal GST; dsDNA, one strand shown
T1 sequence: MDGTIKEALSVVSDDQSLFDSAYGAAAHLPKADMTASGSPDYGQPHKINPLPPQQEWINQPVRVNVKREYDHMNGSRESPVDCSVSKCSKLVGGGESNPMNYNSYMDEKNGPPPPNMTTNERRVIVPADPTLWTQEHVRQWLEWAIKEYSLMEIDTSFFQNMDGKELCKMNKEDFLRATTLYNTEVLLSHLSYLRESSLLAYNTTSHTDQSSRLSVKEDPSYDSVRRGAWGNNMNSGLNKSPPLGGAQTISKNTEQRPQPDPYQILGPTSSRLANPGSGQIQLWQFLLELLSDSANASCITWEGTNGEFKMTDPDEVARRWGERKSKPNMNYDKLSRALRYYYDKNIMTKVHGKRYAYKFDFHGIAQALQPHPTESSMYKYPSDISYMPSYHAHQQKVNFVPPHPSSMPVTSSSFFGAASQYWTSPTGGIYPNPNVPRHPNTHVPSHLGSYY
Method in brief: (§1)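 GST fusions of human transcription factors were expressed in yeast and captured with glutathione beads. Once given DNA barcodes and pooled alongside a tag-only sample, they were incubated for 30 min at room temperature with 200 nmole of a random double-stranded 16-mer DNA library in Tris/NaCl/DTT/glycerol buffer, then washed, crosslinked (0.1% formaldehyde), proximity-ligated, PCR-amplified and sequenced on an Illumina NextSeq500. The binding signal of each hexamer is its read frequency for a factor divided by its frequency for the tag-only sample.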

[2] = target: T2, ELK1 (Homo sapiens, UniProt P19419 1-428); conditions: protein: recombinant; tags: N-terminal GST; dsDNA, one strand shown
T2 sequence: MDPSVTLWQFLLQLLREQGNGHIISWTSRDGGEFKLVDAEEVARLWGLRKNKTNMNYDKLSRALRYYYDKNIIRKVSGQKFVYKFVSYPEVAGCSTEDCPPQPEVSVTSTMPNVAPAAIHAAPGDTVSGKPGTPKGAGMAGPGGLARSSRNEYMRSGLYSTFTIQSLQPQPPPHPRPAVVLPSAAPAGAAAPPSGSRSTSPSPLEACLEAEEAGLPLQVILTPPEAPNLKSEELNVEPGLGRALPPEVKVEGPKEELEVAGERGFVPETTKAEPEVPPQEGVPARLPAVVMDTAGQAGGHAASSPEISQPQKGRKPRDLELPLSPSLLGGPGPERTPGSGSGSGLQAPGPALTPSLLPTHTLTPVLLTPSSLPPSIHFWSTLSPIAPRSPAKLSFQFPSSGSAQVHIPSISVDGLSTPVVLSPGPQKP
Method in brief: as §1

[3] = target: T3, GABPA (Homo sapiens, UniProt Q06546 1-454); conditions: protein: recombinant; tags: N-terminal GST; dsDNA, one strand shown
T3 sequence: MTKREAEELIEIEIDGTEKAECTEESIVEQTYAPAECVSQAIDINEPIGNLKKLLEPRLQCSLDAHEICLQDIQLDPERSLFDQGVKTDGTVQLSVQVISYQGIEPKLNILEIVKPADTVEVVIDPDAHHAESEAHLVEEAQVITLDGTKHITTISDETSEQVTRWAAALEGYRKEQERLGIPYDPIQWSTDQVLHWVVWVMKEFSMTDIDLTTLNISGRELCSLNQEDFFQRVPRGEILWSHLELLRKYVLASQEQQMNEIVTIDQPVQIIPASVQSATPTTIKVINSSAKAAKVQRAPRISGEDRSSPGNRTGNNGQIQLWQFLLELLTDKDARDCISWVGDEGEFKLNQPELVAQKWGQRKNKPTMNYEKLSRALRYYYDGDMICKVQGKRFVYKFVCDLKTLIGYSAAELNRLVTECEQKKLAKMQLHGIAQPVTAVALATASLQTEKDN
Method in brief: as §1

[4] = target: T4, ERG (Homo sapiens, UniProt P11308 1-479); conditions: protein: recombinant; tags: N-terminal GST; dsDNA, one strand shown
T4 sequence: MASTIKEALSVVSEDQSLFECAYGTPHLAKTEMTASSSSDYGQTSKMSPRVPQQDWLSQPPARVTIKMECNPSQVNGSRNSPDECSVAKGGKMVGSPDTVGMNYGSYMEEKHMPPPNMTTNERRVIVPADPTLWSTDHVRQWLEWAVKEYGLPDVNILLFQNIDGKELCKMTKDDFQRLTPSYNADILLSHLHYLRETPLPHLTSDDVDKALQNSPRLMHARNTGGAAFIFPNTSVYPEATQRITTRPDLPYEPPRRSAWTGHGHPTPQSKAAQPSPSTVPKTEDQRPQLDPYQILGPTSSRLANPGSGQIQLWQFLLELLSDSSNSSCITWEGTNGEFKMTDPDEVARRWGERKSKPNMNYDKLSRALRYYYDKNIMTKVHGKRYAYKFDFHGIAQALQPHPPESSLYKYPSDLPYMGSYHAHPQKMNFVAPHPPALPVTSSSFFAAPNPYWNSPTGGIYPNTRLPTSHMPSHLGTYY
Method in brief: as §1

[5] = target: ELF1 (Homo sapiens, UniProt P32519 1-619); conditions: protein: recombinant; tags: N-terminal GST; dsDNA, one strand shown
ELF1, sequence (P32519 whole entry): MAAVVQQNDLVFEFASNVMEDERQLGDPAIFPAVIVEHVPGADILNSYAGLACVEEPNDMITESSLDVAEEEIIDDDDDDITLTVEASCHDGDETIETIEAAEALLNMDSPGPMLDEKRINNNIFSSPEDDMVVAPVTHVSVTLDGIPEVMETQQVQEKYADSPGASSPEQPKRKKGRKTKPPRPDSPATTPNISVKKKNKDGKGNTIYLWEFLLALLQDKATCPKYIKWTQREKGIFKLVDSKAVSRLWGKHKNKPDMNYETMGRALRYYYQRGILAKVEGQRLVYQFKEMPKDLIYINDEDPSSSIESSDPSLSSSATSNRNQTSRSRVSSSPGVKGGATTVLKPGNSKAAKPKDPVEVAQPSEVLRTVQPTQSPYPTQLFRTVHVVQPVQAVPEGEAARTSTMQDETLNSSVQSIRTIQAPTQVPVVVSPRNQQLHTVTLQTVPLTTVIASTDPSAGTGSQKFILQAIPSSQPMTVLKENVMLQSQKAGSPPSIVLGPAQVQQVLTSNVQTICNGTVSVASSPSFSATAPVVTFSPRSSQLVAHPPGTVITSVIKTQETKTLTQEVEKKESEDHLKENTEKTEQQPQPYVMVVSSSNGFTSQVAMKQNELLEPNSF
Method in brief: as §1

[6] = target: T5, EHF (Homo sapiens, UniProt Q9NZC4 1-300); conditions: protein: recombinant; tags: N-terminal GST; dsDNA, one strand shown
T5 sequence: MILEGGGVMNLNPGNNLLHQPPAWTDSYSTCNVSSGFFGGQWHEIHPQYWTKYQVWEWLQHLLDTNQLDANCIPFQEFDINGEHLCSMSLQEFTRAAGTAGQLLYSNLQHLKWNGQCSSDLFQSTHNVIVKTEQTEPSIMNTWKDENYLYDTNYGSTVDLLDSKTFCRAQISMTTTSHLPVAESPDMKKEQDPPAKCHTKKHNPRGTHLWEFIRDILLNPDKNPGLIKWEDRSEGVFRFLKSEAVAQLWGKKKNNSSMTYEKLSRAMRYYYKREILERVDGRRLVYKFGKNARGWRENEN
Method in brief: as §1

[7] = target: SPI1 (Homo sapiens, UniProt P17947 1-270); conditions: protein: recombinant; tags: N-terminal GST; dsDNA, one strand shown
Method in brief: as §1

[8] = target: SPIB (Homo sapiens, UniProt Q01892 1-262); conditions: protein: recombinant; tags: N-terminal GST; dsDNA, one strand shown
SPIB, sequence (Q01892 whole entry): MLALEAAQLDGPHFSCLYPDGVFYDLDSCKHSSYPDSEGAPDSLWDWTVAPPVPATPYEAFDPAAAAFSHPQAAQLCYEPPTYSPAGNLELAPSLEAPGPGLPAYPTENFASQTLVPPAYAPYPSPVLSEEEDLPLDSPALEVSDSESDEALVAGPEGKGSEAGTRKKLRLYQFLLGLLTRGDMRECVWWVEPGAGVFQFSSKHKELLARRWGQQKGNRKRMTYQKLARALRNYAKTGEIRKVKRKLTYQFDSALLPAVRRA
Method in brief: as §1

[9] = target: T6, ELK3 (Homo sapiens, UniProt P41970 1-407); conditions: protein: recombinant; tags: N-terminal GST; dsDNA, one strand shown
T6 sequence: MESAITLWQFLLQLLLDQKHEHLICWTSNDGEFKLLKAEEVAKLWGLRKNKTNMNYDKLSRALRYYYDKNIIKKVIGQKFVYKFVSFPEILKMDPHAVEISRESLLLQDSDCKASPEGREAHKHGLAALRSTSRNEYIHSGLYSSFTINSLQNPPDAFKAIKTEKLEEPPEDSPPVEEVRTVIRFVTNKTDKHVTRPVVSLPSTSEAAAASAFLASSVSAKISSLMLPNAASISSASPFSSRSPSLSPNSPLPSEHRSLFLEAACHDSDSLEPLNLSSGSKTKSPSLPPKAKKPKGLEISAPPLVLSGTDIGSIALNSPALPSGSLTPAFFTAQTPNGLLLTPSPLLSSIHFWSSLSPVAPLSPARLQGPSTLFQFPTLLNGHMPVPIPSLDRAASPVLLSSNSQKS
Method in brief: as §1

[10] = target: T7, FEV (Homo sapiens, UniProt Q99581 1-238); conditions: protein: recombinant; tags: N-terminal GST; dsDNA, one strand shown
T7 sequence: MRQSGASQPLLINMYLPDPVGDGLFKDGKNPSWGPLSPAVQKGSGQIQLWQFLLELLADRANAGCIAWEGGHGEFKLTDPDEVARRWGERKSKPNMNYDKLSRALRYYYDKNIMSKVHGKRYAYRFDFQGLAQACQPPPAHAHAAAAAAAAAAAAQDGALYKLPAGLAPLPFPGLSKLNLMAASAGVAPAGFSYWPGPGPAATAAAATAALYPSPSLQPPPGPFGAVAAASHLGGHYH
Method in brief: as §1

[11] = target: ETV5 (Homo sapiens, UniProt P41161 1-510); conditions: protein: recombinant; tags: N-terminal GST; dsDNA, one strand shown
ETV5, sequence (P41161 whole entry): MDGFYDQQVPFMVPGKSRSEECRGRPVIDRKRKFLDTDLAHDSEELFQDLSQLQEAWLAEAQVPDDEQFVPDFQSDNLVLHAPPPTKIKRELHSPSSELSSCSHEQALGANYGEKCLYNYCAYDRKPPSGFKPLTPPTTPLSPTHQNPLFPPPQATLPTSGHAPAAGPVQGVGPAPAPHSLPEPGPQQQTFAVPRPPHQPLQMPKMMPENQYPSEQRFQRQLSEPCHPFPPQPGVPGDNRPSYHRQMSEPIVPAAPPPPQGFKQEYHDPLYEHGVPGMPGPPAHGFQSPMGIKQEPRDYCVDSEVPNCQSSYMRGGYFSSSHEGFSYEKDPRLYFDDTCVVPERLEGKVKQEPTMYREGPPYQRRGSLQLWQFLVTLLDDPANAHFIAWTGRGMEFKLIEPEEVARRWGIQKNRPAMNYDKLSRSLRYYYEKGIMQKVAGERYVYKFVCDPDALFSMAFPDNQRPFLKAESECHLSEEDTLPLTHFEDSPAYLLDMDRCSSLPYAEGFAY
Method in brief: as §1

[12] = target: HSF1 (Homo sapiens, UniProt Q00613 1-529); conditions: protein: recombinant; tags: N-terminal GST; chain copies: 3; dsDNA, one strand shown
HSF1, sequence (Q00613 whole entry): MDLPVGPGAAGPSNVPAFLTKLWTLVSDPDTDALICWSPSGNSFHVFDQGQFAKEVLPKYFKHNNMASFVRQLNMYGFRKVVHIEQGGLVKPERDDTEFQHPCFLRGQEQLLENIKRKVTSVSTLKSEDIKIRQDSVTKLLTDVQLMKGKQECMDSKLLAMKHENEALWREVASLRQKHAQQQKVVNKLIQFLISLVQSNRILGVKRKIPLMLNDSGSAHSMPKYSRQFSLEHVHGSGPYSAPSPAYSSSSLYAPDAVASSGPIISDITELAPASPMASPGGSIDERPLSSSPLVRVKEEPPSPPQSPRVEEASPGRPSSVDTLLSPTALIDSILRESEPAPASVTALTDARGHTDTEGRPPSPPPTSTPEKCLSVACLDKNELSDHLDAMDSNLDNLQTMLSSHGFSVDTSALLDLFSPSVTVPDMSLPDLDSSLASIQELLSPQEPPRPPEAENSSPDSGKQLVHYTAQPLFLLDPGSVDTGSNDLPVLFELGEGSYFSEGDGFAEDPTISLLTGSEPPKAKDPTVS
Method in brief: as §1

[13] = target: T8, SPIC (Homo sapiens, UniProt Q8N5J4 1-248); conditions: protein: recombinant; tags: N-terminal GST; dsDNA, one strand shown
T8 sequence: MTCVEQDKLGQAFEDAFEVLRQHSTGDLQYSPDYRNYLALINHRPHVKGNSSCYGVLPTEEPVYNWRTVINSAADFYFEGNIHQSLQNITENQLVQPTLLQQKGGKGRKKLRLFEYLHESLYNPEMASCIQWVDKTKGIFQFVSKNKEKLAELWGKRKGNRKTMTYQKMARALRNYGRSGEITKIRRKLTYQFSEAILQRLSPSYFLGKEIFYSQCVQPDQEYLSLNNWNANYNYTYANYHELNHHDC
Method in brief: as §1

[14] = target: ELF4 (Homo sapiens, UniProt Q99607 1-663); conditions: protein: recombinant; tags: N-terminal GST; dsDNA, one strand shown
ELF4, sequence (Q99607 whole entry): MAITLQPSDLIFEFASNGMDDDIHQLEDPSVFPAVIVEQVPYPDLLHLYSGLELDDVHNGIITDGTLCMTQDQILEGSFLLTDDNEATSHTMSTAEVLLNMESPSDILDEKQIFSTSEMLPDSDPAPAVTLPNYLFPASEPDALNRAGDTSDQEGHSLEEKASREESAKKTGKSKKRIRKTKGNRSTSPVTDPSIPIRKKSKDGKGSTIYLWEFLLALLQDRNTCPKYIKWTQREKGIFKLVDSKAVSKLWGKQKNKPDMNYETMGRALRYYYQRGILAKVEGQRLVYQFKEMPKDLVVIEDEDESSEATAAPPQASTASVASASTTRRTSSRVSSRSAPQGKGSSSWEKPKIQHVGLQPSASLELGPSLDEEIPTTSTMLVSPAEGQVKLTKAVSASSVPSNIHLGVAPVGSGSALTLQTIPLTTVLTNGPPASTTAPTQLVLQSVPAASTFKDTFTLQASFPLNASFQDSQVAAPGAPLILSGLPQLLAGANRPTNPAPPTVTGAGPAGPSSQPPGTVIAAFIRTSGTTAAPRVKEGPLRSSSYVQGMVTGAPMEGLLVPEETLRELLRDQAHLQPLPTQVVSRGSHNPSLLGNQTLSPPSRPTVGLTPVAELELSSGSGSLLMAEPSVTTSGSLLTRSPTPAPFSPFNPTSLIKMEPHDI
Method in brief: as §1

[15] = target: T9, ELK4 (Homo sapiens, UniProt P28324-2 1-405); conditions: protein: recombinant; tags: N-terminal GST; dsDNA, one strand shown
T9 sequence: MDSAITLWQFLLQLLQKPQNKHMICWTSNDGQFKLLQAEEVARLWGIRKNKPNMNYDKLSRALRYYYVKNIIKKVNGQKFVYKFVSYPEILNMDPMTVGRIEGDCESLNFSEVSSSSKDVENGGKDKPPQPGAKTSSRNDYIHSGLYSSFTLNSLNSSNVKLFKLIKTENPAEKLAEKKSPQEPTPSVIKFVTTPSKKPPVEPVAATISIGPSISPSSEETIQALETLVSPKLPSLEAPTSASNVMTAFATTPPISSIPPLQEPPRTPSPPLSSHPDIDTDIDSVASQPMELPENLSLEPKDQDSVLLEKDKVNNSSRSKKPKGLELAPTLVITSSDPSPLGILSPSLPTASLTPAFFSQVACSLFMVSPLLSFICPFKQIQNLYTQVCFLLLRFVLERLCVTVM
Method in brief: as §1

[16] = target: T10, ETV2 (Homo sapiens, UniProt O00321 1-342); conditions: protein: recombinant; tags: N-terminal GST; dsDNA, one strand shown
T10 sequence: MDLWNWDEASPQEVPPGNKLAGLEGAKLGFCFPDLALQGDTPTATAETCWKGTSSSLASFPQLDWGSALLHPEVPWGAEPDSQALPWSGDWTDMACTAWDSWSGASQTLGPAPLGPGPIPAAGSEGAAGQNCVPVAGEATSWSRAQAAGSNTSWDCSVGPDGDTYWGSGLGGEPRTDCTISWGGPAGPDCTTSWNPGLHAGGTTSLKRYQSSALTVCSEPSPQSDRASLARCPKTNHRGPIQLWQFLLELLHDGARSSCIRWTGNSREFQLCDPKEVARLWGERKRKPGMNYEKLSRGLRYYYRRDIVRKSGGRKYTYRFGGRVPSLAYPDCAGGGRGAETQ
Method in brief: as §1

[17] = target: T11, ELF3 (Homo sapiens, UniProt P78545 1-371); conditions: protein: recombinant; tags: N-terminal GST; dsDNA, one strand shown
T11 sequence: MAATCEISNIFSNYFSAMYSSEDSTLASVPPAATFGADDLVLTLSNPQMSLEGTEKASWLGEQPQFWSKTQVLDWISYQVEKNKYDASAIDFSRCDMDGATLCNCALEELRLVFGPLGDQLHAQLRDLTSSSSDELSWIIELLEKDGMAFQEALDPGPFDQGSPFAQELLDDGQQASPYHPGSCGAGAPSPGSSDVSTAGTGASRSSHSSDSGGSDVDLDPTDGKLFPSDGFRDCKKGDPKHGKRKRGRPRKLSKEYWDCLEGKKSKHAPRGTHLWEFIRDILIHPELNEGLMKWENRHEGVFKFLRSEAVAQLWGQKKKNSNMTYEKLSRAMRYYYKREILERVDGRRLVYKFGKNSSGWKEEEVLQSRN
Method in brief: as §1

[18] = target: CRX (Homo sapiens, UniProt O43186 1-299); conditions: protein: recombinant; tags: N-terminal GST; dsDNA, one strand shown
CRX, sequence (O43186 whole entry): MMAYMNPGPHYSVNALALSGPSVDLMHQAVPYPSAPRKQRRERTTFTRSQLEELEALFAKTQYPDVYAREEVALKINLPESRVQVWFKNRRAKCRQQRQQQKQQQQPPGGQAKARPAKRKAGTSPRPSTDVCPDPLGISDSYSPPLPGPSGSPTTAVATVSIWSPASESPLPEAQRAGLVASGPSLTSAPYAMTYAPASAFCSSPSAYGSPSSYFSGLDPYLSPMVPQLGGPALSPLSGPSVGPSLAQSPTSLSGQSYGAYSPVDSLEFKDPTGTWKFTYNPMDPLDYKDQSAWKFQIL
Method in brief: as §1

[19] = target: ETV1 (Homo sapiens, UniProt P50549 1-477); conditions: protein: recombinant; tags: N-terminal GST; dsDNA, one strand shown
ETV1, sequence (P50549 whole entry): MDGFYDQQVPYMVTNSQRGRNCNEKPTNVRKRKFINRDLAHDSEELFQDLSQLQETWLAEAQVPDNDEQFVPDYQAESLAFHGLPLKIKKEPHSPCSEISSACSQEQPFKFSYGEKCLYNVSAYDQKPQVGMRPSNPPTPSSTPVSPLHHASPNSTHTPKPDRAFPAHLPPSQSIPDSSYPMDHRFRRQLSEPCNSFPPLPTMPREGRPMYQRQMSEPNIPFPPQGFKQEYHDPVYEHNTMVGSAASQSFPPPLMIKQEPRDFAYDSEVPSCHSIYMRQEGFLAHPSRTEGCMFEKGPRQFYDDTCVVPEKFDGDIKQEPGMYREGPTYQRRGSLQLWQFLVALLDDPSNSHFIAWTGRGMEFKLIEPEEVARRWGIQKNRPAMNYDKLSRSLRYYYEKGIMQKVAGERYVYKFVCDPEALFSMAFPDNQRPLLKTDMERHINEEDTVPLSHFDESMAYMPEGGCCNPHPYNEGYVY
Method in brief: as §1

CCTAAC
binding signal [1]: 1.56 fold enrichment (6-mer frequency, TF over GST control)
binding signal [2]: 1.43 fold enrichment (6-mer frequency, TF over GST control)
binding signal [3]: 1.37 fold enrichment (6-mer frequency, TF over GST control)
binding signal [4]: 1.42 fold enrichment (6-mer frequency, TF over GST control)
binding signal [5]: 1.44 fold enrichment (6-mer frequency, TF over GST control)
binding signal [6]: 1.31 fold enrichment (6-mer frequency, TF over GST control)
binding signal [7]: 1.48 fold enrichment (6-mer frequency, TF over GST control)
binding signal [8]: 1.4 fold enrichment (6-mer frequency, TF over GST control)
binding signal [9]: 1.42 fold enrichment (6-mer frequency, TF over GST control)
binding signal [10]: 1.38 fold enrichment (6-mer frequency, TF over GST control)
binding signal [11]: 1.42 fold enrichment (6-mer frequency, TF over GST control)
binding signal [12]: 1.19 fold enrichment (6-mer frequency, TF over GST control)
binding signal [13]: 1.49 fold enrichment (6-mer frequency, TF over GST control)
binding signal [14]: 1.53 fold enrichment (6-mer frequency, TF over GST control)
binding signal [15]: 1.36 fold enrichment (6-mer frequency, TF over GST control)
binding signal [16]: 1.41 fold enrichment (6-mer frequency, TF over GST control)
binding signal [17]: 1.51 fold enrichment (6-mer frequency, TF over GST control)
binding signal [18]: 1.25 fold enrichment (6-mer frequency, TF over GST control)
binding signal [19]: 1.35 fold enrichment (6-mer frequency, TF over GST control)
